Luciferase inh: blocks purified firefly luciferase enzyme activity. Potency, µM (doses to about 115 µM), usual class: inhibitors. hit rate 2.5% among 76,000. P08659. purified P. pyralis luciferase, luminescence, biochemical; note: nearly all actives have a fitted effect of over 65% in size
Target sequence (P08659 whole entry, looked up): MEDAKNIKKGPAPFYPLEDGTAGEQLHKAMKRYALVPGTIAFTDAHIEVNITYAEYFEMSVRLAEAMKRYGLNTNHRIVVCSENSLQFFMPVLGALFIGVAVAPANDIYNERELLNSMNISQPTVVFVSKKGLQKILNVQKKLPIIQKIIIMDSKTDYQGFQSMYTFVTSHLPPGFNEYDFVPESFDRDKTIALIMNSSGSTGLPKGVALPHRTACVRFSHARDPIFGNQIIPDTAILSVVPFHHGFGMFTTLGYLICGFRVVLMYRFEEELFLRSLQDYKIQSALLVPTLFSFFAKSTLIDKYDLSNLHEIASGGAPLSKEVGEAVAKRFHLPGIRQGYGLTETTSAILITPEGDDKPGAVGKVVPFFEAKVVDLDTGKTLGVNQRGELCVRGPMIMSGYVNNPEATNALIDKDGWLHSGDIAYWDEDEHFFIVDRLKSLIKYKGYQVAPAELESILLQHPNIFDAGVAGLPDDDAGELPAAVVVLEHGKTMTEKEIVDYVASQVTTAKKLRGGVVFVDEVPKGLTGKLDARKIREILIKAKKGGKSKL
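Inhibitors were tested against purified firefly luciferase in a biochemical, low-substrate format (both substrates at 10uM) and luminescence measured with a CCD imager.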
HEK293 tox: HEK 293 cell cytotoxicity | Potency, µM (doses to about 115 µM), usual class: inhibitors | hit rate 6.6% among 94,000 | AID 1345083 | HEK 293 viability, ATP luminescence (CellTiter-Glo), 48-72 h; note: nearly all actives have a fitted effect of over 60% in size
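HEK 293 cells at 250 cells/well were exposed to compounds by pintool transfer for 48 or 72 hr at 37 degree Celsius, 5% CO2. Viability was read as ATP-coupled luminescence with CellTiter-Glo after 10 min at room temperature.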
NIH3T3 tox: NIH 3T3 cell cytotoxicity; NIH 3T3 viability, CellTiter-Glo ATP luminescence, 48-72 h; Potency, µM (doses to about 96.7 µM), actives largely listed as inhibitors; hit rate 4.3% among 94,000; AID 1345082; note: nearly all actives have a fitted effect of over 55% in size
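Viability of NIH 3T3 cells after 48 or 72 hr compound treatment at 37 °C was assessed by CellTiter-Glo, with luminescence imaged following a 10 min room-temperature step.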
hNpr1 antagonist: human Npr1 receptor antagonism; Potency, µM (titrated, usually from 46.3 µM), usual class: inhibitors; P16066; hit rate 1.6% among 76,000; HEK293 hNpr1 GloSensor cGMP, ANP-stimulated luminescence; calls by dose curve; note: nearly all actives have a fitted effect of over 60% in size
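HEK293 cells stably expressing human Npr1 and cGMP GloSensor pGS-40F, loaded 2 h with 2% GloSensor reagent, given compound 30 min at room temperature. Luminescence read before and 20 min after 0.1 nM hNppA.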
Hits are given with their value; n = inactive; u = inconclusive; x = not tested or not shown. Most compounds without a hit are left out; they make up all but 11% or so of the library. Unless noted, calls come from the whole dose curve; as a rule, active = well fitted curve in the direction sought with a large enough effect; inconclusive = small, poorly fitted or top-dose-only effect, or another doubt; inactive = no such curve, though single readings can be large; an effect the other way counts as inactive or inconclusive.

SMILES	Luciferase inh	HEK293 tox	NIH3T3 tox	hNpr1 antagonist
C=CCOc1c(OC)ccc2c1CN(Cc1ccccc1)C(=O)CCN2CC(O)COc1ccc(OC)cc1 (centres undefined)	x	u	40µM	x
Cn1nccc1-c1ccc2ncn(-c3ccc(F)cc3F)c(=O)c2n1	n	63µM	u	n
CC(C)C(=O)N1CCCC1C(=O)N1CCC(c2nc3ncccc3[nH]2)CC1 (centres undefined)	x	n	n	x
O=C(NCc1cccc(C(F)(F)F)c1)c1ccc2nnc(Cc3ccco3)n2c1	x	n	u	x
COc1ccc(CN2Cc3[nH]cnc3C[C@H]2C(=O)NC2CCCCC2)c2ccccc12	n	u	63.1µM	n
O=C(CCc1ccccc1)N1CCC(O)(c2csc(CN3CCc4ccccc4C3)n2)CC1	n	u	u	n
O=C1CCN(C(=O)COc2ccccc2)CCCC(C(=O)NCc2ccccc2)CCN1 (centres undefined)	n	n	n	n
O=c1c2nc(NCc3ccccc3)ccc2ncn1Cc1ccccc1	n	u	35.5µM	n
Cc1noc2c(NCC3CCOCC3)cc(-c3ccc(Cl)cc3)nc12	n	100µM	u	n
COc1ccccc1-c1cccc(C(=O)N2CCC[C@H]2C(=O)NCc2cccs2)c1	x	79.4µM	n	x
COc1ccccc1CC(=O)N1CCCc2ncc(C(=O)Nc3cccc(Cl)c3)cc21	n	56.2µM	u	u
O=C(C[C@@H]1CCNC[C@@H]1Cc1cc(-c2ccccc2)on1)N1CCCCC1	n	u	u	n
Cc1ccc(NC(=O)N2CCC(CCNC(=O)c3n[nH]c4ccccc34)CC2)cc1F	u	79µM	u	n
CC(=O)c1cc(C(=O)N2CCCC(CCc3ccccc3C)C2)[nH]n1 (centres undefined)	u	u	u	n
O=C(NC1CCN(c2nccc(Nc3ccccc3Cl)n2)CC1)c1ccccc1	x	40µM	u	x
CC(C)(C)NC(=O)C[C@@H]1CCNC[C@@H]1Cc1cc(COc2ccccc2)on1	n	u	n	n
Cc1cc(NC(=O)C(C)(C)Oc2nn(CC3CC3)c3ccc(CN4CCCC4)cc23)n(C)n1	n	u	u	n
CN1C[C@@H](NC(=O)c2ccccn2)C[C@H]1c1nc(-c2ccc(Cl)cc2)no1	71µM	89µM	u	n
O=C1CC(c2ccccc2)N(Cc2ccncc2)CCCN(C(=O)NCc2ccc(F)cc2)CCN1 (centres undefined)	n	n	n	n
CN1CCC2(C1)CN(CC1CCOCC1)c1ccc(C(=O)NCCCO)cc12 (centres undefined)	n	u	89µM	n
O=C(O)CCn1ncc2cc(OCC3CCN(C(=O)c4cc(F)ccc4Cl)CC3)ccc21	n	n	32µM	x
CCc1cccc(NC(=O)CN2C(=O)NC(c3ccc(C)cc3)C3=C2COC3=O)c1 (centres undefined)	n	28µM	u	n
COC[C@@H]1CN(C(=O)Cc2ccccc2Cl)C[C@H]1c1ccncc1	n	n	n	n
CN1C[C@@H](NC(=O)c2cnccn2)C[C@H]1c1nc(-c2ccc(OC(F)(F)F)cc2)no1	n	89µM	u	n
COc1ccc(CN2Cc3cc(NC(=O)c4ccc(F)cc4F)ccc3OC(C)C2=O)c(OC)c1 (centres undefined)	n	45µM	u	n
SMILES	Luciferase inh	HEK293 tox	NIH3T3 tox	hNpr1 antagonist
Cc1nc2c(c(-c3ccc(Cl)cc3)n1)CCN([S+](C)(=O)[O-])CC2	n	n	n	n
CCN1c2cc(C(=O)Nc3ccc(N(C)C)cc3)ccc2C(=O)N2CCCCCC21 (centres undefined)	18µM	40µM	u	n
CCN(CC)C(=O)CCC1CCN(C(=O)c2ccccc2F)CC1	35µM	n	n	n
CC(=O)NCc1nnc2n1C(C(=O)NCc1ccccc1Cl)CC2 (centres undefined)	x	n	u	x
COc1ccccc1C(=O)NCCn1ccn2nc(-c3cc(C)ccc3C)cc2c1=O	n	u	u	n
CC(C)(C)c1cc(C[C@H]2CNCC[C@H]2CC(=O)Nc2nccs2)no1	n	100µM	u	n
COc1cccc(C(=O)NC2CCCN(c3ccc4nnc(-c5ccccc5)n4n3)C2)c1 (centres undefined)	x	n	n	x
COc1ccc(CC(=O)NC2CCCc3c2[nH]c2ccc(F)cc32)cc1OC (centres undefined)	n	u	u	u
Cc1noc2c(NCc3cccnc3)cc(-c3ccc(Cl)cc3)nc12	n	100µM	u	n
Cn1cc(-c2cnc(Nc3ccc(F)c(Cl)c3)c3c2CCO3)cn1	n	u	n	n
O=C(NC1CCN(Cc2ccc(-c3ccsc3)cc2)C1)c1cccc(Cl)c1 (centres undefined)	x	44.7µM	u	x
O=C(NCc1ccccc1)[C@@H]1Cc2nc[nH]c2CN1Cc1ccc(Cl)cc1	n	u	u	n
COCCn1cc(C(=O)NC2CCCc3c2[nH]c2ccccc32)c2ccccc2c1=O (centres undefined)	n	44.7µM	u	n
Cc1noc(C)c1S(=O)(=O)N1CCOC[C@H](Oc2ccc(C(F)(F)F)cc2)C1	n	63µM	u	n
CCN1CCN(C(=O)c2nc3sccn3c2-c2ccc(C(F)(F)F)cc2)CC1	x	n	n	x
O=C1[C@H]2CN(Cc3ccc(F)c(Cl)c3)C[C@H]2C(=O)N1Cc1ccc2c(c1)OCO2	n	35µM	u	n
Cc1nn2c(c1-c1ccccc1[S+](C)(=O)[O-])N(Cc1ccc3[nH]ccc3c1)CCC2	n	u	n	n
COC(=O)[C@@H]1Cc2c([nH]c3ccccc23)[C@H]2C[C@@H](NCCNC(C)=O)C[C@@H](c3ccc(-c4ccccc4)cc3)N21	n	39.8µM	u	n
Cn1ncc2c(C(=O)NCCCc3ccccc3)cc(-c3ccc(C(F)(F)F)cc3)nc21	x	u	n	x
O=C(Nc1cccc(-c2ccc(N3CCOCC3)nn2)c1)Nc1ccccc1Cl	1.58µM	u	u	u
O=C(NCc1cccs1)c1ccc2nnc(Cc3ccco3)n2c1	x	n	u	x
COc1ccccc1-c1cccc(CN2CCCC(C(=O)NCC(F)F)C2)c1 (centres undefined)	x	40µM	u	x
NC(=O)Cn1ccc2cc(OCC3CCN(c4cc(NC5CC5)ncn4)CC3)cnc21	u	25.1µM	u	17.8µM
CCC(C)NC(=O)C1COC2(CCC(C)CC2)N1C(=O)c1cccc(F)c1 (centres undefined)	n	u	n	n
O=C(Nc1ccc(Cl)cc1)N1CCCN(c2ccc3nnc(-c4ccccc4)n3n2)CC1	x	u	28µM	x
SMILES	Luciferase inh	HEK293 tox	NIH3T3 tox	hNpr1 antagonist
CC1=C[C@@H](CNC(=O)C2CCCCC2)[C@H](C(C)C)C[C@H]1Cc1nc2ccc(C)cc2[nH]1	n	u	u	n
COc1ccc(Cl)cc1-c1ccc2c(c1)C(=O)N1CCN(C(=O)c3ccc(N(C)C)cc3)C[C@@H]1C(=O)N2	n	u	u	n
CC(=O)Nc1ccccc1-c1c(C)nn2c1N(CCC(C)C)CCC2	n	u	u	n
CS(=O)(=O)N[C@H]1CO[C@H]2[C@@H]1OC[C@@H]2Nc1nccc(-c2cccc(F)c2)n1	n	n	n	n
COc1ccc(C(=O)N[C@H]2C[C@@H](c3nc(-c4ccccc4)no3)N(C)C2)cc1	n	u	u	n
CN1CC(=O)N(C2CCC2)Cc2c1ncnc2N1CCC(Cc2ccccc2)CC1	n	u	45µM	n
